Reference: PubChem BioAssay (NCI)
This is part of a sample that, as a whole, favours compounds with a hit. Of some 83,000 tested, about 20% had one in any assay.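 Percent growth is the endpoint: 0 to 100 indicates growth inhibition (40 means 60% inhibition), 0 means no net growth, and negative values indicate cell death.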 A number with no mark means an inactive call. Calls of active or inactive are those of the source. Rule for the calls: active = growth percent below 10; inactive = the rest.

Columns and labels:
Experiment in all cases: NCI-60 one-dose screen, 48 h (100 = growth as untreated, 0 = no growth, -100 = all killed)
Conditions in all cases: 10 µM unless noted
HCT-15 colon = system: HCT-15 colon
HT29 colon = system: HT29 colon
SNB-19 CNS = system: SNB-19 CNS
U251 CNS = system: U251 CNS
PC-3 prostate = system: PC-3 prostate
SK-MEL-5 melanoma = system: SK-MEL-5 melanoma
UACC-62 melanoma = system: UACC-62 melanoma
SK-MEL-28 melanoma = system: SK-MEL-28 melanoma
SK-MEL-2 melanoma = system: SK-MEL-2 melanoma
EKVX NSCLC = system: EKVX NSCLC
SN12C renal = system: SN12C renal
UO-31 renal = system: UO-31 renal
TK-10 renal = system: TK-10 renal
ACHN renal = system: ACHN renal
CAKI-1 renal = system: CAKI-1 renal
A498 renal = system: A498 renal
CCRF-CEM leukemia = system: CCRF-CEM leukemia
MOLT-4 leukemia = system: MOLT-4 leukemia
LOX IMVI melanoma = system: LOX IMVI melanoma

SMILES | growth (HCT-15 colon) | growth (HT29 colon) | growth (SNB-19 CNS) [%] | growth (U251 CNS) | growth (PC-3 prostate) | growth (SK-MEL-5 melanoma) | growth (UACC-62 melanoma) | growth (SK-MEL-28 melanoma) | growth (SK-MEL-2 melanoma) [%] | growth (EKVX NSCLC) | growth (SN12C renal) | growth (UO-31 renal) | growth (TK-10 renal) | growth (ACHN renal) | growth (CAKI-1 renal) | growth (A498 renal) | growth (CCRF-CEM leukemia) | growth (MOLT-4 leukemia) | growth (LOX IMVI melanoma)
COc1ccc(-c2ccc(-c3ccc(C(=N)N)s3)s2)cc1Cl | -76% (active) | -84% (active) | 35.2 | -86.2% (active) | -92% (active) | 67.5% | -92.1% (active) | 90.1% | 96.2 | 70.1% | -83.7% (active) | 81.4% | -45.1% (active) | 16.9% | 68.3% | 65.3% | -31.2% (active) | -57.3% (active) | –
CCCCN(CCCC)C(=N)c1ccnc2ccccc12 | 101% | 89.1% | 115 | 107% | 105% | 119% | 111% | – | – | 104% | 113% | 89.7% | 105% | 109% | 108% | 90.6% | 8.24% (active) | 42.6% | 101%
CC(C)CSc1nc(NN)c(C#N)c(-c2ccccc2)n1 | 86.6% | 103% | 88.8 | 95.3% | 89.3% | 91.1% | 95.3% | 107% | 101 | 91.4% | 104% | 81.7% | 110% | 92.8% | 90.3% | 69.1% | 97.4% | 104% | –
C/C=C/C1=CN2C(=O)c3cc(OC4OC(C)C(NC)C(C)(O)C4O)c(C)cc3N=C[C@@H]2C1 (stereo partly specified) | 4.13% (active) | 5.72% (active) | 14.7 | 9.48% (active) | 7.19% (active) | -51.3% (active) | -80.4% (active) | -24.2% (active) | 27.8 | 6.04% (active) | 4.16% (active) | -34.5% (active) | 22.3% | -4.55% (active) | -8.21% (active) | -77.5% (active) | 0.51% (active) | 2.77% (active) | –
C/C=C(\C)C(C(=O)NC1CCCCC1)N(C(=O)C1CCc2cc(F)ccc2O1)c1ccc(Cl)cc1 (stereo unspecified) | 101% | 98.7% | 97.8 | 102% | 94.5% | 97.2% | 92.3% | – | 103 | 94.2% | 106% | 92.6% | 96.2% | 115% | – | 109% | 101% | 95.4% | 94.1%
CCn1c2ccccc2c2cc(NC(=O)Nc3ccc([N+](=O)[O-])cc3C)ccc21 | 25.5% | 17.9% | 66.6 | 31.5% | 19.2% | 48.1% | 38.9% | 67.2% | 53 | 62.3% | 55.6% | 23.6% | 53.8% | 31.9% | -4.18% (active) | 65.7% | 9.61% (active) | 17.9% | –
C=C1C(=O)O[C@H]2[C@H]1CC/C(Cn1cc(CNC(=O)Cc3cn(C(=O)c4ccc(Cl)cc4)c4ccc(OC)cc34)nn1)=C\CC[C@@]1(C)O[C@@H]21 | 52.3% | -57.4% (active) | 47 | 14.2% | 7.48% (active) | 48.8% | 8.27% (active) | – | 17.1 | 52.6% | 19.3% | 30.2% | -46.8% (active) | 15% | 67.4% | 53.7% | – | -23.5% (active) | -82% (active)
CCOC(=O)/C(C#N)=C1/C(=O)Nc2ccccc21 | 106% | 112% | 104 | 113% | 94.2% | 115% | 103% | 115% | 122 | 117% | 96.3% | 71.1% | 130% | 102% | 99.4% | 132% | 67.1% | 138% | –
